From PubChem BioAssay AID588689 (Southern Research Specialized Biocontainment Screening …, 2011)
About 1,000 (0.29%) of roughly 340,000 compounds were called active. Rule as the data show it: inconclusive = inhibition above about 29% without an active follow-up result; inactive = below that. These entries were drawn from the full list. Potency and affinity values are given separately.

Biological target: Genome polyprotein (Dengue virus type 2 (strain 16681-PDK53)) (UniProt P29991)
Assay: flavivirus cap methylation enzyme inhibition – biochemical, confirmation dose response, primary screen (AID 588689)
Conditions: Dengue-2 NS5 methyltransferase capping enzyme assay, at 25 µM, stronger effect = higher value
[1] = measured here: pilot screen replicate inhibition

Chain of Genome polyprotein (Dengue virus type 2 (strain 16681-PDK53)) (P29991 whole entry, looked up): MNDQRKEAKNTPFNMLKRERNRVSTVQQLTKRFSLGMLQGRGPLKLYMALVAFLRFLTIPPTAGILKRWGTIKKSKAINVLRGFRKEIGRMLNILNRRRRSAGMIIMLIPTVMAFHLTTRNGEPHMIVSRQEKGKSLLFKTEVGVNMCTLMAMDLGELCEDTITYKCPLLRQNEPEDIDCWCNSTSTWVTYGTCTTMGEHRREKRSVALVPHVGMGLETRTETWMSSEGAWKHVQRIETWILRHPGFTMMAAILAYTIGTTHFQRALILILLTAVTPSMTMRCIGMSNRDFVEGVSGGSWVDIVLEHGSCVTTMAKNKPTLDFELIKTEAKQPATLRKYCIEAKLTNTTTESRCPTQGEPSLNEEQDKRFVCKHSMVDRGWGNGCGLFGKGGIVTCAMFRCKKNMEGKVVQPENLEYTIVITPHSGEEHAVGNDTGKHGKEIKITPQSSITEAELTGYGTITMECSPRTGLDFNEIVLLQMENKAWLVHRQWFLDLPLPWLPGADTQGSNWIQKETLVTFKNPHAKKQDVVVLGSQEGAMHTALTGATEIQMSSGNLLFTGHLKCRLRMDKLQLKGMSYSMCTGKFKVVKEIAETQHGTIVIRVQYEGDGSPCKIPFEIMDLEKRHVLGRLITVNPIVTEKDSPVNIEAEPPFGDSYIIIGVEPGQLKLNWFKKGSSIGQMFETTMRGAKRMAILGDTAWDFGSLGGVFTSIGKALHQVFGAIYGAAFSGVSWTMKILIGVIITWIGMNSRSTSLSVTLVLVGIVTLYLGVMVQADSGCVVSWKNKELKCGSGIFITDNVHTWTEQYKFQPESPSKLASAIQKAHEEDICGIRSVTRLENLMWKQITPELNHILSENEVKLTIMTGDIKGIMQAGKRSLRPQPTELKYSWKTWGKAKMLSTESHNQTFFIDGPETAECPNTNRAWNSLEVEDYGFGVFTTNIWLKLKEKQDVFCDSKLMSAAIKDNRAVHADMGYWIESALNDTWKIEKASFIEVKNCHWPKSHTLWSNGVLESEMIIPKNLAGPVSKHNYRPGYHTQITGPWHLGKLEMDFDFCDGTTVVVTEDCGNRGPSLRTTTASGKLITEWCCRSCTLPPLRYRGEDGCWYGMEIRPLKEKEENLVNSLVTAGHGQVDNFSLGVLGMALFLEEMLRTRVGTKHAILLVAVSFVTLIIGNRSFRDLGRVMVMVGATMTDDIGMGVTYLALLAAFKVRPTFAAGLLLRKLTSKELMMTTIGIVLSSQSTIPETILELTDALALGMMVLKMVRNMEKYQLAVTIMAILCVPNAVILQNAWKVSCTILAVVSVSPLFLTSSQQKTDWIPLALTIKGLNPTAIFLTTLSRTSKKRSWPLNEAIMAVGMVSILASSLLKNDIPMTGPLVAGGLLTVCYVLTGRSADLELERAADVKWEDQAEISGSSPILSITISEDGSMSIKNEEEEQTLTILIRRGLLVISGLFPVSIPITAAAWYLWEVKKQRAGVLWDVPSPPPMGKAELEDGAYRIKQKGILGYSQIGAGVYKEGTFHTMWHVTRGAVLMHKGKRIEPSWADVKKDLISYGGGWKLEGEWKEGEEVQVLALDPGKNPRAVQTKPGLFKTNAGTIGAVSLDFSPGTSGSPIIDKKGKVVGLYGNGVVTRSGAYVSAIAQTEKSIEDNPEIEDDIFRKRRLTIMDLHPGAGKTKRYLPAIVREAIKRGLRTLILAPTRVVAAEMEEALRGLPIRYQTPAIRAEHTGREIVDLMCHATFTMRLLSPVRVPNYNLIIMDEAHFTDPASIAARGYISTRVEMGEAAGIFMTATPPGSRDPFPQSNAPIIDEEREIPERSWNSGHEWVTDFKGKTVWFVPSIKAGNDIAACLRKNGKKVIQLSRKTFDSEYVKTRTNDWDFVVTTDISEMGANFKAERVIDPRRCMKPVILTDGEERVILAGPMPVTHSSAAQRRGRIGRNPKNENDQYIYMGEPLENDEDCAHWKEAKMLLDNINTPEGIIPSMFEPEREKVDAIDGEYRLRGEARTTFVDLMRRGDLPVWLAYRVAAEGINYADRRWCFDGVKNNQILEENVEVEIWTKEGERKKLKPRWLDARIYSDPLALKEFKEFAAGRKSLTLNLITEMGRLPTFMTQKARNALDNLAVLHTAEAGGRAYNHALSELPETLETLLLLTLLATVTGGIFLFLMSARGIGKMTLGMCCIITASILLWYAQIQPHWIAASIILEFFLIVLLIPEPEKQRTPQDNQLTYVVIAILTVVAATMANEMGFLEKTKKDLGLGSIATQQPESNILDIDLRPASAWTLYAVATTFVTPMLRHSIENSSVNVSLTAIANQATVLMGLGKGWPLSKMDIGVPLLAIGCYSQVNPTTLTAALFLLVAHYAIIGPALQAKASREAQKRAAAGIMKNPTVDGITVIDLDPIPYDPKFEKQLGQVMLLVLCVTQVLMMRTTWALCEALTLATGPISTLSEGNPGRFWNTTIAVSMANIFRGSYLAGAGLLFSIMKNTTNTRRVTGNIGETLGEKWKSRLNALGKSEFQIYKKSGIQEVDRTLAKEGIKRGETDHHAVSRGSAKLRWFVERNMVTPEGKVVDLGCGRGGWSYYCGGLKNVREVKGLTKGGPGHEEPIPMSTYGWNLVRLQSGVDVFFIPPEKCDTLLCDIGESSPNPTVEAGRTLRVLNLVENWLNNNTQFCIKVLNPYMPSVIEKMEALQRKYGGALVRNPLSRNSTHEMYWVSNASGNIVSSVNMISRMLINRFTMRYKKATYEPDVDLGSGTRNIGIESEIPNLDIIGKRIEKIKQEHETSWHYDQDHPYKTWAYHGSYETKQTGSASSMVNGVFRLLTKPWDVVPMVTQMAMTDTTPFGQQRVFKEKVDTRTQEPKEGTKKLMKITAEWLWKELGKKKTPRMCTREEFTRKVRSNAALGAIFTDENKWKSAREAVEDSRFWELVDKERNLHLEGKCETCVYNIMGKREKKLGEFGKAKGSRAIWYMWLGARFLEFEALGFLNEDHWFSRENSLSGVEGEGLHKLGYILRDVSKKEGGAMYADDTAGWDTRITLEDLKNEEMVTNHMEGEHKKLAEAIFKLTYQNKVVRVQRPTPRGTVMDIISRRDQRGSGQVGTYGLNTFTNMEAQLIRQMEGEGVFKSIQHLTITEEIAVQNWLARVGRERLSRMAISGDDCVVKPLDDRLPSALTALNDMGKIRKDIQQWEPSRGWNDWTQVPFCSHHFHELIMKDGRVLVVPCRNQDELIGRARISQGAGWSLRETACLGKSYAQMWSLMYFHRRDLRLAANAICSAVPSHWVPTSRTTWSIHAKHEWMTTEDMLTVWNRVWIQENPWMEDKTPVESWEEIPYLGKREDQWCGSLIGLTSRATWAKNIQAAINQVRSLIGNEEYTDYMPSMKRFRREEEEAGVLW

Row | Compound | inhibition | inhibition [1]
1 | CCCCN1C(=O)N(CCc2ccc(F)cc2)S(=O)(=O)c2cc(C(F)(F)F)ccc21 | -0.33% (inactive) | 1.51%
2 | Cc1cccc2nc3ccccc3nc12 | -0.76% (inactive) | 
3 | COc1ccc2nc3ccccc3nc2c1N | 40.2% (inactive) | 
4 | NC(=O)c1ccc(=O)n(Cc2ccc(F)c(F)c2)c1 | -1.31% (inactive) | 
5 | Cc1ccc(N)cc1O | -2.91% (inactive) | 
6 | Cc1cc(C(c2ccc(O)cc2)c2cc(C)c(O)cc2C)c(C)cc1O | -0.79% (inactive) | 
7 | Cc1ccc(CNC(=O)C(C(=O)NCc2ccc(C)o2)c2ncc(C(F)(F)F)cc2Cl)o1 | -13.8% (inactive) | 
8 | COc1ccc(Br)cc1C(=O)NC(=S)Nc1ccc(Cl)c(C(=O)O)c1 | 4.69% (inactive) | 
9 | COc1ccc(Br)cc1/C=C/C(=O)NC(=S)Nc1ccc(CN2CCOCC2)cc1 | -10.4% (inactive) | 
10 | c1ccc(NN=C2c3ccccc3-c3ccccc32)cc1 | -1.94% (inactive) | 
11 | CC1(C)OC(=O)C(=NNc2ccccc2)C(=O)O1 | -0.73% (inactive) | 
12 | COc1ccc(N(C)C(=O)c2ccc3c(c2)nnn3C)cc1 | -4.51% (inactive) | 
13 | O=C(CN1CCOCC1)Nc1ccccc1NC(=O)C1CCN(c2ncccn2)CC1 | -11.3% (inactive) | 
14 | COC(=O)[C@@]1(Cc2ccccc2)[C@H]2C(=O)N(C)C(=O)[C@H]2[C@H]2CN=C(SCc3ccc(C)cc3)N21 | 1.99% (inactive) | 0.61%
15 | Cc1csc(/C(=N/OC(=O)c2ccco2)C(N)=O)n1 | -32.5% (inactive) | 
16 | N/C(=N\OC(=O)c1ccco1)c1ccc(Br)cc1 | -5.29% (inactive) | 
17 | O=C(CCCOc1cccc(Br)c1)NCCOc1ccccc1 | -4.07% (inactive) | 
18 | Cn1c(=O)c2sccc2n(CC(=O)NCCC2=CCCCC2)c1=O | -7.27% (inactive) | 
19 | CCN(CC)Cc1nc2c(c(=O)[nH]1)C1(CCCCC1)Cc1ccccc1-2 | -5.55% (inactive) | 
20 | COC(=O)c1ccc(N2NC(=O)/C(=C/c3cc(OC)c(O)c(OC)c3)C2=O)cc1 | -24.8% (inactive) | 
21 | COC(=O)c1ccc(N2NC(=O)/C(=C/c3ccc(OC)c(OC)c3)C2=O)cc1 | 34.3% (inactive) | 
22 | O=C1NN(c2cccc(Br)c2)C(=O)/C1=C/c1ccc(-c2cc([N+](=O)[O-])ccc2O)o1 | 70.1% (inactive) | 
23 | COc1ccc(NC(=O)/C(C#N)=C/c2ccc(-c3ccc(Cl)c(C(=O)O)c3)o2)cc1 | 3.44% (inactive) | 

Row | Compound | inhibition | inhibition [1]
24 | O=Cc1ccc(-c2ccccc2C(=O)O)o1 | -2.22% (inactive) | 
25 | Cc1nnc(NC(=O)c2ccc3c(c2)OCO3)s1 | 8.19% (inactive) | 
26 | Cc1noc(C)c1CSCC(=O)Nc1nc2ccc(S(C)(=O)=O)cc2s1 | -2.95% (inactive) | 
27 | N#CCC(=O)N/N=C/c1ccc(OS(=O)(=O)c2ccccc2)cc1 | -3.76% (inactive) | -2.42%
28 | COC(=O)Cn1c(CCS(=O)(=O)c2ccc(Cl)cc2)nc2ccccc21 | -5.46% (inactive) | 
29 | Cc1ccc(-c2cnc3ccccc3n2)cc1C | -6.51% (inactive) | 
30 | O=C(Nc1ccc2c(c1)OCO2)c1n[nH]c(=O)c2ccccc12 | 11.1% (inactive) | 
31 | CSCCC(NC(=O)C1CC1)c1nc2ccccc2[nH]1 (stereo not drawn) | -5.48% (inactive) | 
32 | C[C@H](NC(=O)c1nc[nH]c1C(=O)N1CCN(C(=O)OC(C)(C)C)CC1)C(=O)OCc1ccccc1 | -2.48% (inactive) | 
33 | O=C(Nc1ccc(C(F)(F)F)cc1)c1csc(-c2ccncc2)n1 | -2.96% (inactive) | 
34 | CSc1nsc(SC)c1NC(=O)N1CCCC1 | -1.61% (inactive) | 
35 | C#CCN1C(=O)S/C(=C\c2ccc(-c3ccc(Cl)c(C(=O)O)c3)o2)C1=O | 2.31% (inactive) | 
36 | O=C(O)c1cc(-c2ccc(/C=C3\NC(=O)N(c4ccccc4)C3=O)o2)ccc1Cl | 3.09% (inactive) | 
37 | O=C(O)c1cc(-c2ccc(/C=C3\NC(=O)N(c4ccc(Cl)cc4)C3=O)o2)ccc1Cl | 13.8% (inactive) | 
38 | Cc1ccc(N2NC(=O)/C(=C/c3ccc(-c4ccc(Cl)c(C(=O)O)c4)o3)C2=O)cc1 | 15.4% (inactive) | 
39 | Cc1cn([C@H]2C[C@H](O)[C@@H](CNC(=O)CNC(=O)CN)O2)c(=O)[nH]c1=O | 2.27% (inactive) | 
40 | CCOc1ccc2nc(N/C(N)=N/S(=O)(=O)c3ccc(C)cc3)nc(C)c2c1 | -2.74% (inactive) | 
41 | Cc1ccc(NC(=O)CC(=O)c2ccccc2)cc1C | -1.66% (inactive) | 
42 | C[C@H](NC(=O)c1ccccc1Cl)C(=O)OC(C(=O)Nc1cc(C(F)(F)F)ccc1Cl)c1ccccc1 (stereo partly drawn) | 6.11% (inactive) | 
43 | Oc1ccccc1N=N/C(=N/Nc1ccccc1O)c1ccccc1 | 6.32% (inactive) | 
44 | O=C(O)c1cc(S(=O)(=O)Nc2ccccc2C(=O)O)ccc1O | 24.8% (inactive) | 
45 | Cc1cccc(NC(=O)c2cc(NC(=O)C3CCCCC3C(=O)O)ccc2N2CCOCC2)c1 (stereo not drawn) | 3.25% (inactive) | 
46 | CC(=O)Nc1ccc(N2CCCCC2)c(C(=O)Nc2cccc(C)c2)c1 | 1.3% (inactive) | 

Row | Compound | inhibition | inhibition [1]
47 | Cc1cnc(C(=O)OCc2nc3ccsc3c(=O)[nH]2)cn1 | -4.41% (inactive) | 
48 | Cc1ncc(CN2CCCC(C(=O)Nc3ccc(-c4ccco4)cc3)C2)cn1 (stereo not drawn) | -25.6% (inactive) | 
49 | O=C1C(=C(O)c2ccccc2)C(=O)c2ccccc21 | 12.9% (inactive) | 
50 | O=C1C(=O)c2ccc(-c3ccccc3)cc2-c2ccccc21 | -10.1% (inactive) | 8.18%
51 | COc1ccccc1-n1cc(-c2ccccc2)c2c(=S)nc[nH]c21 | 7.35% (inactive) | 
52 | COc1ccc(NC(=O)CCCc2ccccc2)cc1OC | -7.95% (inactive) | 
53 | CC(=O)NC(CC(=O)OCC(=O)c1ccc(NC(=O)CC(C)C)cc1)c1ccccc1 (stereo not drawn) | -7.74% (inactive) | 
54 | O=C1C(Cl)=C(Nc2ccc(O)cc2)C(=O)c2ccccc21 | 27.1% (inactive) | 
55 | O=C(O)c1cccc(NC2=C(n3nnc4ccccc43)C(=O)c3ccccc3C2=O)c1 | 0.29% (inactive) | 
56 | O=S(=O)(Nc1ccc2cn[nH]c2c1)c1ccc(Cl)cc1 | -2.71% (inactive) | 
57 | O=C1C(Cl)=C(Nc2ccccc2)C(=O)c2ccccc21 | 5.85% (inactive) | 
58 | CCNC1=C(Cl)C(=O)c2ccccc2C1=O | 6.43% (inactive) | 
59 | O=C(O)c1cccc(NC2=C(N3CCOCC3)C(=O)c3ccccc3C2=O)c1 | 15% (inactive) | 
60 | Cc1ccc(NC2=C(Cl)C(=O)c3ccccc3C2=O)cc1 | -0.64% (inactive) | 
61 | O=C1C(Cl)=C(NCCCO)C(=O)c2ccccc21 | -6.93% (inactive) | 
62 | CCOC(=O)CSc1nnc(-c2cccs2)n1-c1ccccc1 | -7.23% (inactive) | 
63 | COc1ccc(C)cc1NC(=O)NNC(=O)c1ccoc1C | 5.8% (inactive) | 
64 | COc1cccc(NC(=O)CN2CCC(NC(=O)c3ccccc3C)CC2)c1 | -2.2% (inactive) | 
65 | Cc1ccc(NC2=C(NC(=O)c3ccccc3)C(=O)c3ccccc3C2=O)cc1Cl | 26.9% (inactive) | 
66 | Cc1cccc(NC2=C(NCCO)C(=O)c3ccccc3C2=O)c1 | 1.45% (inactive) | 
67 | C=CCOc1ccc(/C=C/C(=O)OCC(=O)NCCCc2ccccc2)cc1 | 0% (inactive) | 
68 | Cn1c(NC(=O)c2ccc(C(C)(C)C)cc2)cc(=O)n(C)c1=O | 2.78% (inactive) | 
69 | O=C(c1cccnc1)N1CCN(CCCc2ccccc2)CC1 | -7.9% (inactive) | 

Row | Compound | inhibition | inhibition [1]
70 | COc1cccc(/C=C2\SC(=S)N(CCC(=O)Nc3ccc(O)cc3)C2=O)c1 | 3.49% (inactive) | 
71 | Cc1ccc(NC(=O)COc2cccc(/C=C3\SC(=S)N(CCC(=O)O)C3=O)c2)cc1Cl | 0.88% (inactive) | 
72 | COc1ccc(/C=C2/SC(=S)N(CCC(=O)O)C2=O)cc1 | 4.79% (inactive) | 
73 | O=C(O)CCN1C(=O)/C(=C\c2cccc(OCc3ccccc3)c2)SC1=S | 40.6% (inactive) | 
74 | O=C(COC(=O)c1cc(S(=O)(=O)N2CCOCC2)ccc1F)NCc1ccc2c(c1)OCO2 | -7.39% (inactive) | 
75 | C/C(CCc1ccccc1)=N/NC(=O)C(=O)NC(C)c1ccccc1 (stereo not drawn) | -9.31% (inactive) | 
76 | O=C(c1cnn(-c2ccccc2)c1)c1ccccc1O | 4.45% (inactive) | 
77 | CCc1cc(C(=O)Cc2cnn(-c3ccccc3)c2)c(O)cc1O | 5.45% (inactive) | -6.54%
78 | O=C(Cc1ccc(Br)cc1)Nc1nc2ccccc2[nH]1 | 3.24% (inactive) | 
79 | COc1cccc(C(=O)N/N=C/c2ccc(OC)c(COc3ccccc3C(N)=O)c2)c1 | 3.25% (inactive) | 
80 | C=CCn1c(SCC(=O)NC(=O)NCCC)nnc1C1CCCCC1 | 3.46% (inactive) | 
81 | O=C1c2ccccc2CCC12OC2c1ccc([N+](=O)[O-])cc1 (stereo not drawn) | -3.43% (inactive) | 
82 | CCSc1nc2cc(OC)c(OC)cc2c(=O)n1CC | 2.71% (inactive) | 
83 | CCOc1ccc(C(=O)CSc2nnc(C3CC3)n2C)cc1 | -4.8% (inactive) | 
84 | CCOc1ccc(-c2cn(-c3ccc(OC)cc3)c(SC)n2)cc1 | -2.59% (inactive) | 
85 | COc1cccc(C(c2c(O)nc(SC)n(C)c2=O)c2c(O)nc(SC)n(C)c2=O)c1 | 16.2% (inactive) | -1.21%
86 | COc1ccc(C(c2c(O)nc(SC)n(C)c2=O)c2c(O)nc(SC)n(C)c2=O)cc1O | -4.46% (inactive) | 
87 | CCn1c(SCC(N)=O)nnc1-c1ccc(OC)c(OC)c1 | -2.41% (inactive) | 
88 | COCCn1c(C)nnc1SCC(=O)NNC(=O)c1ccc(Br)cc1 | -3.23% (inactive) | 
89 | O=C(ONC(=O)C1C2C=CC(C2)C1C(=O)NOC(=O)c1ccccc1)c1ccccc1 (stereo not drawn) | -1.55% (inactive) | 
90 | O=C(CC1SCCNC1=O)Nc1ccccc1Cl (stereo not drawn) | 0% (inactive) | 
91 | COc1ccccc1C(=O)NCC(=O)N/N=C/c1cn[nH]c1-c1ccccc1 | -1.82% (inactive) | 
92 | Cc1c(OC(C)C(=O)NCC(O)c2ccccc2)ccc2c3c(c(=O)oc12)CCCC3 (stereo not drawn) | 2.62% (inactive) | 
